Only some compounds are listed: those with a hit (about 1.2% of all), similar ones and a draw of the others.
DSG3 Ab inh = blocks pemphigus antibody binding to human desmoglein-3; 310,000 tested, 0.48% active; P32926; binding (percent of control), % at 10 µM; DSG3-coupled beads, scFv-anti-DSG3-GFP binding, flow cytometry; active compounds read low;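 active means binding more than 3 SD below its plate's average and above zero; inconclusive means below that plate limit but binding exactly zero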;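 further: hits lower antibody fragment binding to DSG3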
LAP4 TOR yeast = alters LAP4-GFP fluorescence in TOR pathway yeast screen. 320,000 tested, 0.34% active. S. cerevisiae LAP4-GFP multiplex, flow cytometry GFP, 3 h; median GFP as percent of DMSO wells. GFP response vs DMSO, % at 10 µM. AID 2023;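 active means GFP response vs DMSO above a set limit, about the screen mean plus 3 SD, cut at about 150% in these data; inconclusive means under 70 cell events counted for the yeast strain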
MEP2-GFP yeast = yeast TOR pathway MEP2-GFP modulation | S. cerevisiae MEP2-GFP strain, flow cytometry GFP, 3 h; 100% = DMSO control level | GFP response vs DMSO, % at 10 µM | 330,000 tested, 0.51% active;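 active means GFP response versus DMSO above a set limit, roughly screen mean plus 3 SD, cut at about 180% in these data; inconclusive means fewer than 70 cells counted for a yeast strain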;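 further: median GFP fluorescence of the barcode-gated MEP2-GFP cells per well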
RPL19A TOR yeast = yeast TOR pathway RPL19A-GFP modulation | S. cerevisiae RPL19A-GFP strain, flow cytometry, 3 h; active compounds read low | percent response vs DMSO, % at 10 µM | 330,000 tested, 0.3% active;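 active means percent response vs DMSO below 50%; inconclusive means fewer than 70 events counted for the yeast strain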;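 further: median channel GFP fluorescence of the barcoded RPL19A-GFP strain; ratio of sample median GFP to plate DMSO average so 100% = DMSO; lower means less RPL19A-GFP as with rapamycin TOR inhibition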
CIT2 TOR yeast = modulators of TOR pathway CIT2-GFP in S. cerevisiae. S. cerevisiae CIT2-GFP strain, flow cytometry, 3 h; 100 means same as DMSO wells. GFP response vs DMSO, % at 10 µM. 320,000 tested, 0.065% active. AID 2029;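 active means GFP response relative to DMSO above a set limit, near the screen mean plus 3 SD, cut at about 150% in these data; inconclusive means Fewer than 70 cells measured for a yeast strain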;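 further: ratio of well median GFP fluorescence to mean of DMSO wells on the plate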
AGP1-GFP MLPCN = modulators of TOR pathway AGP1-GFP in S. cerevisiae; S. cerevisiae AGP1-GFP multiplex flow cytometry, 3 h; GFP as percent of DMSO wells; GFP response vs DMSO, % at 10 µM; 320,000 tested, 0.02% active; AID 2066;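 active means GFP response relative to DMSO above a set limit, near screen average plus 3 SD, cut at about 150% in these data; inconclusive means fewer than 70 cells counted for the yeast strain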;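 further: median GFP channel fluorescence of the gated AGP1 strain per well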
Active calls of the source: *; u = inconclusive; x = no result given; [ ] = dose if it differs, or a comment.

SMILES | DSG3 Ab inh | LAP4 TOR yeast | MEP2-GFP yeast | RPL19A TOR yeast | CIT2 TOR yeast | AGP1-GFP MLPCN
CCN(Cc1ccccc1)C(=O)Cn1c(=O)n(CCC(=O)N2CCCCC2)c(=O)c2sccc21 | 91 | 97 | 134 | 95 | 104 | 95
O=C(NCCCN1CCCCC1)C1CCN(S(=O)(=O)N2CCC3(CC2)OCCO3)CC1 | 105 | 90 | 154 | 36*[may fluoresce violet] | u | u
O=C(N/N=C/c1ccc(O)c(Br)c1)c1cc2c(ccc3ccccc32)o1 | 78* | 66 | 104 | 114 | 90 | 93
O=Cc1c(Sc2ccccn2)nc2ccccn2c1=O | 102 | 96 | 107 | 101 | 100 | 95
Cc1cccc(C)c1NC(=O)C1CCCNC1 (configuration not stated) | x | 129 | 253*[may fluoresce violet] | 20*[may fluoresce violet] | u | u
O=c1cc2oc3cc(O)c(O)cc3c(-c3ccccc3O)c-2cc1O | 74* | x | x | x | x | x
CC(C)CC(OC(=O)c1nsc(Cl)c1Cl)C(=O)NC1CCCC1 (configuration not stated) | x | 60 | 243*[may fluoresce violet] | 43*[may fluoresce violet] | u | u
O=C(/C(=C/c1ccccc1)n1cncn1)c1ccc(Cl)cc1Cl | 104 | 151* | 88 | 98 | 70 | 83
N#Cc1c2ncn(CC(=O)c3ccc(Br)cc3)c(=O)c2c2n1CCC2 | 30* | 106 | 108 | 99 | 104 | 105
CCOC(=O)Cn1c2c(c(=N)c3ccccc31)CCC2 | 104 | 98 | 229*[may fluoresce violet] | 55 | u | x
O=Cc1c(Sc2ccccc2)nc2ccccn2c1=O | 91 | 78 | 223*[may fluoresce violet] | 70 | u | u
O=C1[C@H]2[C@@H](c3ccc(C(F)(F)F)cc3)N[C@]3(CCCN(Cc4ccc(F)cc4)C3=O)[C@H]2C(=O)N1Cc1ccccc1 | 105 | x | x | x | x | x
O=C(NS(=O)(=O)NC1CCCCC1)C1=C(N2CCCC2)COC1=O | 100 | 108 | 106 | 107 | 105 | 112
Cc1ccc2nc(NC(=O)c3ccco3)sc2c1 | 91 | 120 | 100 | 98 | 95 | 94
NC(=O)CC(NC(=O)Cc1ccc(Br)cc1)c1ccc(NC2CCCCCCC2)c([N+](=O)[O-])c1 (configuration not stated) | 102 | x | x | x | x | x
COc1ccc(N(C(=O)C2COc3ccccc3O2)C(C(=O)NC2CCCCC2)c2ccccc2)cc1OC (configuration not stated) | 98 | 101 | 105 | 104 | 101 | 108
COC(=O)c1ccc(NS(=O)(=O)c2ccc3c(c2)n(C)c(=O)n3C)cc1 | 76* | 97 | 102 | 104 | 102 | 96
C[C@H](O)[C@@H]1C(=O)N2CCc3c([nH]c4ccccc34)[C@@H]2C[C@@H]1N(C)C(=O)NC1CCCCC1 | 93 | x | x | x | x | x
C#CCN(C[C@H]1[C@H](OC(=O)NC2CC2)[C@H](OC(=O)NC2CC2)C[C@H]2C(=O)N(c3ccccc3)C(=O)[C@@H]12)S(=O)(=O)c1ccc(C)cc1 | 99 | x | x | x | x | x
COc1ccc(S(=O)(=O)CCC(=O)N2CCN(c3ccc(C(C)=O)cc3)CC2)cc1 | 127 | 93 | 102 | 97 | 96 | 97
COC(=O)c1ccc(CNC(=O)Cn2cnnn2)cc1 | 81* | 86 | 102 | 102 | 96 | 95
COc1ccc(/C=N/NC(=O)C(C)n2cnc3ccccc3c2=O)cc1 (configuration not stated) | 97 | 91 | 98 | 104 | 95 | 103
O=C(OC1CCCCC1=O)c1cc(S(=O)(=O)N2CCOCC2)ccc1F (configuration not stated) | 99 | 99 | 101 | 103 | 102 | 107
CSc1ccc(CN(C)C(=O)CNC(=O)c2ccc3c(c2)OCO3)cc1 | 123 | 101 | 107 | 101 | 106 | 104
Cc1cc(-c2ccc(Cl)cc2)n2nc(N)nc2n1 | 75* | 99 | 101 | x | 97 | 104
SMILES | DSG3 Ab inh | LAP4 TOR yeast | MEP2-GFP yeast | RPL19A TOR yeast | CIT2 TOR yeast | AGP1-GFP MLPCN
CC(C)NC(=O)c1ccc(N(Cc2ccccc2)S(C)(=O)=O)cc1 | 88* | 106 | 108 | 107 | 106 | 113
C=CCN1C(=O)c2ccccc2NC1c1cc(Br)cs1 (configuration not stated) | 108 | 92 | 279*[may fluoresce violet] | 55 | u | 23
C/C(=N\Nc1nc2ccccc2nc1C)c1ccccc1O | 78* | 110 | 102 | 102 | 113 | 104
C#CCOCCOCCOCCNc1nc(N2CCN(C(=O)CCCCCCCCCCNC(=O)[C@H](CO)n3cc(CCCCCN)nn3)CC2)nc(N2CCN(C(=O)CCCCCCCCCCNC(=O)[C@H](CCCN=C(N)N)n3cc(C[C@@H](C)CC)nn3)CC2)n1 | x | 162* | 97 | 72 | 94 | 98
COc1cc(OC)cc(C(=O)Nc2cccc3cccnc23)c1 | 91 | 99 | 103 | 102 | 100 | 92
O=C(CCNc1ccc(F)c(Cl)c1)c1ccco1 | 112 | 115 | 102 | 97 | 92 | 93
COc1ccccc1C1c2ccc3ccccc3c2Oc2ncn(CCCO)c(=N)c21 (configuration not stated) | 96 | 75 | 352*[may fluoresce violet] | 24*[may fluoresce violet] | u | u
Cc1c(C(=O)N2CCN(C)CC2)oc2c1C(=O)CC(C)(C)C2 | x | 100 | 212*[may fluoresce violet] | 63 | u | 24
O=C(NNC(=O)C1CCCCC1)C(=O)NC1CCCCC1 | 99 | 155* | 177* | 106 | 126 | 107
CC(=O)Nc1cccc(NC(=O)CS(=O)(=O)c2cn(CC(=O)N3CCOCC3)c3ccccc23)c1 | 89 | 93 | 86 | 87 | 84 | 90
O=C(Cn1c(=O)n(-c2ccccc2)c(=O)c2sccc21)N1CCCC1 | 105 | 102 | 184*[may fluoresce violet] | 43*[may fluoresce violet] | u | u
COc1ccc(-c2cc(CNC(=O)CN3CCN(C)CC3)on2)cc1 | 98 | 87 | 257*[may fluoresce violet] | x | u | 32
N=C1C=CC(=C(c2ccc(N)cc2)c2ccc(N)cc2)C=C1 | 78 | x | x | x | x | x
COc1cccc(C(=O)NCCN2C(=O)S/C(=C/c3cccs3)C2=O)c1OC | 85 | 98 | 101 | 105 | 97 | 105
CC1(C)C2CCC(C2)C1(C)NC(=O)CN1CCOCC1 (configuration not stated) | 92 | 92 | 308*[may fluoresce violet] | 42*[may fluoresce violet] | u | u
O=C(COC(=O)c1ccc(Cl)cc1[N+](=O)[O-])NC(=O)c1ccccc1 | 49* | 103 | 94 | 106 | 110 | 107
O=C1c2ccccc2CCC12N=NCC2c1ccccc1 (configuration not stated) | x | 133 | 246*[may fluoresce violet] | 14*[may fluoresce violet] | u | u
O=C(O)CCCCCCCCCCCNC(=O)NC12CC3CC(CC(C3)C1)C2 | 97 | 104 | 88 | 100 | 104 | 96
C/C(=N\OC(=O)c1ccc(F)cc1)c1sc(-c2ccccc2)nc1C | x | 108 | 105 | 100 | 110 | 105
CC1CCCC(NC(=O)CSc2nnc(-c3cccnc3)n2N)C1C (configuration not stated) | 128 | 91 | 104 | 101 | 111 | 99
